In assay [1] the test system is Plasmodium falciparum Sir2 (PF13_0152, Sir2A). The experiment in a line: pfSir2 binders on small-molecule microarrays, primary screen, biochemical, small-molecule microarray, 635 nm fluorescence (AID 1098).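 Also: score merges spot fluorescence intensity with its signal-to-noise ratio.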 The note with it: small-molecule microarray binding, fluorescence 635 nm; higher = more signal.
Assay [2] can be described thus: small-molecule microarray binders of probe aDKK1, primary screen, biochemical, biotinylated probe, 635/667 nm fluorescence (AID 1099).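 Also: score merges 667nm spot fluorescence with signal to noise across triplicate slides; reference of the scale not given here.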 Particulars: higher = more signal.
The nature of assay [3]: small-molecule microarray binders of probe aCHRDL2, primary screen, biochemical, biotinylated probe, 635/667 nm fluorescence (AID 1100). The note with it: higher = more signal.
The nature of assay [4]: splicing luciferase reporter signal modulators, primary screen, spliceosome inhibition project, cell-based, HEK293, splice +/- reporter (AID 1101).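 Also: HEK293 cells carrying a splicing-competent luciferase reporter gene; test concentration not given here.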 Particulars: luminescence, 24 h, higher = more signal, called active from +8 up or from −8 down. In general terms: Reporter assays use an easily measured gene product as a stand-in for the process of interest.
Assay [5] concerns the target Fibroblast growth factor 10 (Homo sapiens) (UniProt O15520). The experiment in a line: FGF10 binders on small-molecule microarrays, primary screen, biochemical, small-molecule microarray, 635 nm fluorescence (AID 1102). Particulars: FGF10 binding, fluorescence 635 nm, higher = more signal.
Assay [6] deals with glycogen synthase kinase-3 (GSK3A per assay name; protocol says GSK3B). Briefly: GSK3 binders on small-molecule microarrays, primary screen, biochemical, small-molecule microarray, 635 nm fluorescence, GSK3A (AID 1103). Also: the record names both GSK3A and GSK3B. Particulars: small-molecule microarray binding, fluorescence 635 nm; higher = more signal.
The target of assay [7] is Epidermal growth factor receptor (Homo sapiens) (UniProt P00533). The experiment in a line: EGFR binders on small-molecule microarrays, primary screen, biochemical, small-molecule microarray, 635 nm fluorescence (AID 1104).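 Also: score merges 667 nm emission intensity with spot signal to noise over triplicate slides.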 Particulars: EGFR binding, higher = more signal.
Epidermal growth factor receptor (Homo sapiens), sequence (P00533 whole entry, looked up): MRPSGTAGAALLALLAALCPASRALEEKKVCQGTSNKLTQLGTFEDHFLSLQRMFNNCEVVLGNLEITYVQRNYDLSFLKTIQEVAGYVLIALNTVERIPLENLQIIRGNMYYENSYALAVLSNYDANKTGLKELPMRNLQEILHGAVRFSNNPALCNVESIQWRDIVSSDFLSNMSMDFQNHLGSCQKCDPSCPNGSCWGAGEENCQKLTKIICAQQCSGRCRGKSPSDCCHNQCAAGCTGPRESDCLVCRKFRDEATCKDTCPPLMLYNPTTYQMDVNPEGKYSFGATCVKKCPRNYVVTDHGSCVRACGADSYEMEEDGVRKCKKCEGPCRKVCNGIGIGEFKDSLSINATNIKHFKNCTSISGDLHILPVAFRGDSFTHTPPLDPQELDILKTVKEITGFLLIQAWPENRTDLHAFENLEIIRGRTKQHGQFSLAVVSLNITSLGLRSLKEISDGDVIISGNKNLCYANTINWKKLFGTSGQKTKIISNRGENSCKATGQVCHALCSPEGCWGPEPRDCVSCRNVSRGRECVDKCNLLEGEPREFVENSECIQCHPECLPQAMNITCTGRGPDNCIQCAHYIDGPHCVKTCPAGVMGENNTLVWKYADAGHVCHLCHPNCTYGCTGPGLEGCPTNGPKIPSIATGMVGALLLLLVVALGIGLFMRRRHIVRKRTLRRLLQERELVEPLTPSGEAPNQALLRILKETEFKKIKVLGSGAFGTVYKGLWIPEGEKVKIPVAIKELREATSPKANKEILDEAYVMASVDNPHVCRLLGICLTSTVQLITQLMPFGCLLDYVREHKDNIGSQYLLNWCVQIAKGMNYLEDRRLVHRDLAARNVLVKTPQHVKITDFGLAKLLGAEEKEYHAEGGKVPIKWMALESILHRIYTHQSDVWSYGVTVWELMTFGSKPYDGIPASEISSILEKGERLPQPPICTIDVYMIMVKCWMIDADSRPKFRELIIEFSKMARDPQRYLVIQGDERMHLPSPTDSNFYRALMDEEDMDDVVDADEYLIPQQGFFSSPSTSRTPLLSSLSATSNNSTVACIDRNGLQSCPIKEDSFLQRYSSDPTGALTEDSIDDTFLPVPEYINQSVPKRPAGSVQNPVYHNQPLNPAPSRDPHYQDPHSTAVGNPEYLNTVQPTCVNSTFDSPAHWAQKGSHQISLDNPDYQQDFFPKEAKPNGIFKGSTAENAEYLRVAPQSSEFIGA
Assay [8] deals with Follistatin-related protein 3 (Homo sapiens) (UniProt O95633). The experiment in a line: FSTL3 binders on small-molecule microarrays, primary screen, biochemical, small-molecule microarray, 635 nm fluorescence (AID 1105).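 Also: score merges emission near 667 nm and signal to noise per printed spot across three slides.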 The note with it: FSTL3 binding, higher = more signal.
Follistatin-related protein 3 (Homo sapiens), sequence (O95633 whole entry, looked up): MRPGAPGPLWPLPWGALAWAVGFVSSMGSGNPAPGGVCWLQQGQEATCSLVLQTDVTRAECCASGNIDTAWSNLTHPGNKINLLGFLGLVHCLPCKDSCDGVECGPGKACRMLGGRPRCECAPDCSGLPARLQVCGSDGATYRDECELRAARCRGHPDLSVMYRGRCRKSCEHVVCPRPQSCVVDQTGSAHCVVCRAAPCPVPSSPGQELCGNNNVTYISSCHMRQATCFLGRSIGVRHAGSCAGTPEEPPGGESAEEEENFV
Assay [9] concerns the target Dickkopf-related protein 1 (Homo sapiens) (UniProt O94907). The experiment in a line: DKK1 binders on small-molecule microarrays, primary screen, biochemical, small-molecule microarray, 635 nm fluorescence scan (AID 1106).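 Also: score merges emission near 667 nm with signal to noise over three replicate slides.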 Particulars: DKK1 binding, higher = more signal.
The test system of assay [10] is Inhibin beta A chain (activin A). Briefly: INHBA (activin A) binders on microarrays, primary screen, biochemical, small-molecule microarray, 635 nm fluorescence scan (AID 1107).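 Also: mouse activin A protein probed at 4.33 µg/mL on printed slides; score merges bound-protein fluorescence near 667 nm with spot signal-to-noise.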 The note with it: small-molecule microarray binding, higher = more signal.

Activity calls are given as the source filed them.

Dickkopf-related protein 1 (Homo sapiens), sequence (O94907 whole entry, looked up): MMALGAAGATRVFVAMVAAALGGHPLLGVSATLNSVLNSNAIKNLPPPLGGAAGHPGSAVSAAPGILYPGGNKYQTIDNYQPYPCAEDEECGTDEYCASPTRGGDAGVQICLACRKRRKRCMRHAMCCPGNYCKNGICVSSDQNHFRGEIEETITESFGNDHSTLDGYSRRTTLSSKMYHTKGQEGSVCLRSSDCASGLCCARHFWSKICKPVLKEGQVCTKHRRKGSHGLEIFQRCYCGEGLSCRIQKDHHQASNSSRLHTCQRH
Fibroblast growth factor 10 (Homo sapiens), sequence (O15520 whole entry, looked up): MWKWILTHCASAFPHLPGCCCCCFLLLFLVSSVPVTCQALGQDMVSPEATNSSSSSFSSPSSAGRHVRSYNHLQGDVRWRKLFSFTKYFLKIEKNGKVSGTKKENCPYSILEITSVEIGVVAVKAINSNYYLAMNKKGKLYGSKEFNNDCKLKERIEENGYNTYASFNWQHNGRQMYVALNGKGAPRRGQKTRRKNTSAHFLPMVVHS

In the case of `C[N+](C)(C)CCCC[C@@H]1NC(=O)[C@H]2C[C@@H](C(=O)NCCCCCCNC(=O)CS)[C@@H](c3cccc(OCCO)c3)N2C1=O`, the composite z-score was 0.726 in assay [1]; -0.0575 in assay [2]; 0.861 in assay [3]; -0.85 in assay [5]; -0.805 in assay [6]; -1.06 in assay [7]. Besides, the composite z-score was -0.994 in assay [8], -0.602 in assay [9] and -0.57 in [10]. In assay [4], the z-score is -0.213 (inactive).
Take `NC(=O)N1C(=O)C2C(C1=O)C1C=C(c3ccc(CO)cc3)C2C(c2cccs2)N1Cc1cccc(OC(F)(F)F)c1` (stereo not given): the composite z-score was -0.148 in [1]; 0.799 in [2]; 1.02 in [3]; 0.302 in assay [5]; -0.343 in [6]; -0.813 in [7]. Also, the composite z-score in assay [8] came to 0.122; in assay [9], 0.245; in [10] it was 1.49. In addition, the z-score in assay [4] is -1.99 (inactive).
In the case of `COC(=O)[C@@]1(Cc2ccc(OC)cc2)[C@H]2c3cc(C(=O)N4CCCC4)n(Cc4ccc(O)c(OC)c4)c3C[C@H]2CN1C(=O)c1ccccc1`, the composite z-score was found to be 1.18 in assay [1]; 1.92 in assay [2]; 1.39 in [3]; 0.511 in assay [5]; 0.164 in [6]; 0.207 in [7]. Further, the composite z-score in [8] was 0.282; in [9], 0.0115; in [10] it was -0.0478. For the same molecule, the z-score in assay [4] is -1.15 (inactive).
On to `O[C@@H](Cc1ccccc1)[C@H]1C2C=CCCC=C2CN1Cc1cccc(Cl)c1` (stereo not given in full), for which the composite z-score in assay [1] was 0.77; in assay [2], -0.0422; in assay [3], -0.284; in assay [5], 0.9; in assay [6] it was 1.08; in assay [7], 0.231. Further, the composite z-score is 1.24 in assay [8], 0.496 in [9] and 0.296 in assay [10]. Besides, in [4], the z-score is -0.381 (inactive).
Consider `O=C(CS)NCCCCCCNC(=O)[C@@H]1C[C@@H]2C(=O)N[C@@H](Cc3ccccc3)C(=O)N2[C@@H]1c1cccc(OCCO)c1`, for which the composite z-score in [1] is 1.5; in assay [2], -0.367; in [3] it was 0.594; in assay [5], 1.32; in assay [6] it was 1.34; in assay [7] it was 0.557. The figures for the composite z-score in assay [8], in [9] and in assay [10] were 1.26, 0.859 and 0.382, respectively. Besides, the z-score in [4] was 0.528 (inactive).
For `C[N+](C)(C)CCCCCCNC(=O)[C@@H]1C[C@@H]2C(=O)N[C@@H](Cc3ccccc3)C(=O)N2[C@@H]1c1cccc(OCCO)c1`, the composite z-score was 1.63 in [1]; -0.147 in [2]; 0.376 in assay [3]; 0.72 in [5]; 0.216 in assay [6]; -0.0586 in assay [7]. Also, the composite z-score in assay [8] came to 1.32; in [9], 1.02; in assay [10] it was 0.615. Besides, the z-score in assay [4] is -0.189 (inactive).
Regarding `C=C(CCCC)/C(=C/C[C@H](OC(C)=O)c1ccccc1OCCO)c1cc(C(=O)OC)ccc1OC`, the composite z-score is 1.3 in [1]; -0.231 in [2]; -0.285 in assay [3]; 0.143 in [5]; -0.0368 in assay [6]; -0.184 in assay [7]. Besides, the composite z-score in assay [8] was -0.154; in assay [9], -0.358; in assay [10] it was 1.12. In addition, in [4], the z-score is -0.616 (inactive).
Consider `COc1ccc(CCNC(=O)[C@@]2(Sc3ccc(C)cc3)CC(=O)N(C3Cc4ccccc4C3)[C@@H]2c2ccc(CO)cc2I)cc1`, for which the composite z-score in [1] is 1.09; in assay [2], 0.736; in assay [3] it was 0.575; in assay [5] it was -0.461; in assay [6] it was -0.64; in assay [7] it was -0.895. Further, the figures for the composite z-score in assay [8], in assay [9] and in assay [10] were -0.856, -1.41 and 0.48, respectively. In addition, the z-score in assay [4] was -1.27 (inactive).
On to `COC(=O)[C@@]1(Cc2ccc(OC)cc2)[C@@H]2C(=CC(=O)[C@H]2CC(=O)C(=O)N2CCCC2)CN1C(=O)c1ccccc1`, for which the composite z-score in assay [1] is 0.108; in [2], 1.01; in assay [3], 0.918; in assay [5], -0.148; in assay [6], -0.573; in [7], 0.351. For the same molecule, the results for the composite z-score in assay [8], in assay [9] and in assay [10] were 0.0649, -0.69 and 0.765, respectively. Besides, in assay [4], the z-score is -2.47 (inactive).
With `CN1C(=O)C2C=CC(C(O)c3ccccc3)N(N(c3ccccc3)c3ccccc3)C2C1=O` (stereo not given), the composite z-score in assay [1] is 1.59; in [2], 0.629; in assay [3], 0.632; in assay [5], -0.113; in assay [6], -0.372; in assay [7], 0.142. In addition, the composite z-score in assay [8] amounted to 0.455; in assay [9], 0.254; in assay [10] it was 1.07. Besides, the z-score in [4] was 0.597 (inactive).
As for `COc1cc2c(cc1OC)CN(C(=O)[C@H]1[C@@H]3C(=O)O[C@@H](c4ccccc4)[C@@H](c4ccccc4)N3[C@@H](c3ccc(O)cc3)[C@]13C(=O)Nc1ccc(C#CCCO)cc13)CC2`, the composite z-score in assay [1] is 0.957; in assay [2], 0.0325; in [3], 0.481; in [5], 0.398; in [6], 0.0837; in assay [7] it was -0.0179. Further, the figures for the composite z-score in [8], in assay [9] and in [10] were 0.249, -0.0546 and 0.224, respectively. The z-score in [4] is 0.0673 (inactive).
On to `C=CCC(OC(C)=O)[C@@H]1[C@@H](N(Cc2ccc(-c3ccccc3)cc2)C(=O)Cc2ccc(OC)cc2)c2cc(OCCCO)ccc2N1C(=O)Cc1ccc2ccccc2c1` (stereo not given in full), for which the composite z-score in assay [1] was -0.324; in assay [2] it was -0.0834; in [3], 0.308; in [5], -0.437; in [6], -0.299; in [7], -0.163. Besides, the composite z-score in assay [8] was -0.0274; in assay [9], -0.0237; in [10], 1.06. For the same molecule, in assay [4], the z-score is 0.247 (inactive).
In the case of `O=C(c1ccccc1)N1C(=O)[C@@]2(Cc3ccccc31)N=C(c1ccc(OCCCO)cc1)O[C@H]2c1ccccc1`, the composite z-score came out at 1.64 in assay [1]; 1 in assay [2]; 0.965 in [3]; 1.06 in assay [5]; 1.33 in assay [6]; 0.782 in assay [7]. Besides, the values for the composite z-score in assay [8], in [9] and in [10] were 1.22, 0.973 and 0.992, respectively. Moreover, in assay [4], the z-score was -0.663 (inactive).
As to `COc1cc(C(O)C2C=CC3C(=O)NC(=O)C3N2Nc2ccccn2)cc(OC)c1OC` (stereo not given), the composite z-score was 1.18 in assay [1]; -0.149 in assay [2]; 0.418 in assay [3]; 0.12 in [5]; 0.211 in [6]; 0.635 in assay [7]. In addition, the composite z-score was -0.027 in assay [8], 0.336 in assay [9] and 0.791 in assay [10]. For the same molecule, the z-score in assay [4] was 1.53 (inactive).
Turning to `O=C1C[C@]2(c3ccc([N+](=O)[O-])cc3)C(=O)N(CC(F)(F)F)c3cc(CO)ccc3[C@H]2N1C1CCCCC1`, the composite z-score was -0.535 in [1]; 0.246 in [2]; 0.564 in [3]; -0.431 in [5]; -0.161 in [6]; -1.1 in assay [7]. Further, the composite z-score in assay [8] is -0.883; in [9], -0.906; in [10], 0.23. The z-score in assay [4] was 0.465 (inactive).

(Values after PubChem BioAssay.)
